Holding throughout (experiment): PBM; 200 nM protein, PBS
Common to all, as to conditions: dsDNA, one strand shown

In assay [1] the target is ALX4 (Homo sapiens, UniProt Q9H161 200-286).
For assay [2], the target named is ALX4 (Homo sapiens, UniProt Q9H161 200-286, Q225E).
The target in assay [3] is MSX2 (Homo sapiens, UniProt P35548 130-214, R199I).
In assay [4] the target is MSX2 (Homo sapiens, UniProt P35548 130-214).
Assay [5] addresses MSX2 (Homo sapiens, UniProt P35548 130-214, F161Y).
The target of assay [6] is T1, PAX4 (Homo sapiens, UniProt O43316 9-242, R200K).
T1 sequence: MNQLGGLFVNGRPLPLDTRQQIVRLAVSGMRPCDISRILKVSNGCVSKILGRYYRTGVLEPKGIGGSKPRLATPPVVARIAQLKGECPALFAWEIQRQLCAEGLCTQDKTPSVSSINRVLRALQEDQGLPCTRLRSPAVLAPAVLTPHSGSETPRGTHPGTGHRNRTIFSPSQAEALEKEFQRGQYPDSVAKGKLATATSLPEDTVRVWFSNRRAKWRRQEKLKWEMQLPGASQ

The target in assay [7] is T2, PAX4 (Homo sapiens, UniProt O43316 9-242).
T2 sequence: T1 sequence with K192R

The target in assay [8] is HOXB6 (Homo sapiens, UniProt P17509 132-218, K202E).
Chain of HOXB6 (Homo sapiens, UniProt P17509 132-218, K202E) (P17509 132-218 K202E): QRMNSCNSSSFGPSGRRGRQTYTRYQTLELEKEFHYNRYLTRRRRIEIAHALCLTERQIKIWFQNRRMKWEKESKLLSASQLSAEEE
Assay [9] deals with T3, PAX4 (Homo sapiens, UniProt O43316 9-242, R200Q).
T3 sequence: T1 sequence with K192Q

Assay [10] addresses T4, PAX4 (Homo sapiens, UniProt O43316 9-242, F177V).
T4 sequence: T1 sequence with F169V, K192R

For assay [11], the target named is T5, PAX4 (Homo sapiens, UniProt O43316 9-242, F177Y).
T5 sequence: T1 sequence with F169Y, K192R

The target in assay [12] is T6, PAX4 (Homo sapiens, UniProt O43316 9-242, R227W).
T6 sequence: T1 sequence with K192R, R219W

The target of assay [13] is HOXB6 (Homo sapiens, UniProt P17509 132-218).
Chain of HOXB6 (Homo sapiens, UniProt P17509 132-218) (P17509 132-218): as the sequence (P17509 132-218 K202E) above, with E71K counted along it
For assay [14], the target named is VAX1 (Homo sapiens, UniProt Q5SQQ9 86-172).
Chain of VAX1 (Homo sapiens, UniProt Q5SQQ9 86-172) (Q5SQQ9 86-172): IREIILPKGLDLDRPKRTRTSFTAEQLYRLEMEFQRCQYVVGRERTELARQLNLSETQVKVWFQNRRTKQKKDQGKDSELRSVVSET
The target of assay [15] is VAX1 (Homo sapiens, UniProt Q5SQQ9 86-172, T142I).
Chain of VAX1 (Homo sapiens, UniProt Q5SQQ9 86-172, T142I) (Q5SQQ9 86-172 T142I): as the sequence (Q5SQQ9 86-172) above, with T57I counted along it
Assay [16] addresses VAX1 (Homo sapiens, UniProt Q5SQQ9 86-172, K157R).
The target of assay [17] is ALX3 (Homo sapiens, UniProt O95076 139-225, N203Q).
Chain of ALX3 (Homo sapiens, UniProt O95076 139-225, N203Q) (O95076 139-225 N203Q): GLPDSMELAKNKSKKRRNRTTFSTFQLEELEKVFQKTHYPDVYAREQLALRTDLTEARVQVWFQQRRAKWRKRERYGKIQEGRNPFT
Assay [18] deals with ALX3 (Homo sapiens, UniProt O95076 139-225).
Chain of ALX3 (Homo sapiens, UniProt O95076 139-225) (O95076 139-225): as the sequence (O95076 139-225 N203Q) above, with Q65N counted along it
The target in assay [19] is ALX3 (Homo sapiens, UniProt O95076 139-225, L168Q).
Chain of ALX3 (Homo sapiens, UniProt O95076 139-225, L168Q) (O95076 139-225 L168Q): as the sequence (O95076 139-225 N203Q) above, with L30Q, Q65N counted along it
The target of assay [20] is ALX3 (Homo sapiens, UniProt O95076 139-225, L168V).
Chain of ALX3 (Homo sapiens, UniProt O95076 139-225, L168V) (O95076 139-225 L168V): as the sequence (O95076 139-225 N203Q) above, with L30V, Q65N counted along it
In assay [21] the target is ALX3 (Homo sapiens, UniProt O95076 139-225, N203S).
Chain of ALX3 (Homo sapiens, UniProt O95076 139-225, N203S) (O95076 139-225 N203S): as the sequence (O95076 139-225 N203Q) above, with Q65S counted along it
Assay [22] concerns the target PROP1 (Homo sapiens, UniProt O75360 56-141).
In assay [23] the target is PROP1 (Homo sapiens, UniProt O75360 56-141, R99H).
Chain of PROP1 (Homo sapiens, UniProt O75360 56-141, R99H) (O75360 56-141 R99H): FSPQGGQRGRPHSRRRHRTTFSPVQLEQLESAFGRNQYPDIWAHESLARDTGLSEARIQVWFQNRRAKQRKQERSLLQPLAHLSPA
The target in assay [24] is PROP1 (Homo sapiens, UniProt O75360 56-141, F88S).
Chain of PROP1 (Homo sapiens, UniProt O75360 56-141, F88S) (O75360 56-141 F88S): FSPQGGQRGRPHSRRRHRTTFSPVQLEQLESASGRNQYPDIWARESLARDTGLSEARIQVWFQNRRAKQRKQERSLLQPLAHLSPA
Assay [25] deals with ALX1 (Homo sapiens, UniProt Q15699 118-204, L144V).
Chain of ALX1 (Homo sapiens, UniProt Q15699 118-204, L144V) (Q15699 118-204 L144V): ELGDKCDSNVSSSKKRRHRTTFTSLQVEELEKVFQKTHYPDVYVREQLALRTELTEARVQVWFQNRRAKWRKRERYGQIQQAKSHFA
Assay [26] concerns the target ALX1 (Homo sapiens, UniProt Q15699 118-204, L144R).
Assay [27] concerns the target ALX1 (Homo sapiens, UniProt Q15699 118-204).
Assay [28] concerns the target PRRX1 (Homo sapiens, UniProt P54821 80-166, F113S).
The target in assay [29] is PRRX1 (Homo sapiens, UniProt P54821 80-166).
Chain of PRRX1 (Homo sapiens, UniProt P54821 80-166) (P54821 80-166): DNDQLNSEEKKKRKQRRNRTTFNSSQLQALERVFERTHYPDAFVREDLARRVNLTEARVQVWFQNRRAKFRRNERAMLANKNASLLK

Changes are numbered by the printed parent chain.

Chain of MSX2 (Homo sapiens, UniProt P35548 130-214, R199I) (P35548 130-214 R199I): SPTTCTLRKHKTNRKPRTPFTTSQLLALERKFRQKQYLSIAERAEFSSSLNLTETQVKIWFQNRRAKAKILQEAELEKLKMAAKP
Chain of ALX4 (Homo sapiens, UniProt Q9H161 200-286) (Q9H161 200-286): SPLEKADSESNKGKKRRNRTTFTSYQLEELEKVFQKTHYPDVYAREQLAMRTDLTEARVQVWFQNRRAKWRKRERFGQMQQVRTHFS
Chain of MSX2 (Homo sapiens, UniProt P35548 130-214, F161Y) (P35548 130-214 F161Y): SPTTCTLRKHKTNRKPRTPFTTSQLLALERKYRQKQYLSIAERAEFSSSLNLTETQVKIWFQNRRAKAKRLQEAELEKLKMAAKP
Chain of MSX2 (Homo sapiens, UniProt P35548 130-214) (P35548 130-214): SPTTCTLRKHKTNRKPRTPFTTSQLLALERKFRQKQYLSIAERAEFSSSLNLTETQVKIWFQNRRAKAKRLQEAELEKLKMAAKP
Chain of ALX4 (Homo sapiens, UniProt Q9H161 200-286, Q225E) (Q9H161 200-286 Q225E): as the sequence (Q9H161 200-286) above, with Q26E counted along it
Chain of ALX1 (Homo sapiens, UniProt Q15699 118-204) (Q15699 118-204): as the sequence (Q15699 118-204 L144V) above, with V27L counted along it
Chain of VAX1 (Homo sapiens, UniProt Q5SQQ9 86-172, K157R) (Q5SQQ9 86-172 K157R): as the sequence (Q5SQQ9 86-172) above, with K72R counted along it
Chain of PROP1 (Homo sapiens, UniProt O75360 56-141) (O75360 56-141): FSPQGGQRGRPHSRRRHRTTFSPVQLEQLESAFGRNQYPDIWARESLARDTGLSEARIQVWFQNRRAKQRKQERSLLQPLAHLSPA
Chain of PRRX1 (Homo sapiens, UniProt P54821 80-166, F113S) (P54821 80-166 F113S): as the sequence (P54821 80-166) above, with F34S counted along it
Chain of ALX1 (Homo sapiens, UniProt Q15699 118-204, L144R) (Q15699 118-204 L144R): as the sequence (Q15699 118-204 L144V) above, with V27R counted along it

Take AGGAGGCG: the binding signal was 8.14 upbm affinity estimate (log intensity, higher = more binding, comparable within an allelic series) in [1]; 8.12 upbm affinity estimate (log intensity, higher = more binding, comparable within an allelic series) in assay [2]; 9.45 upbm affinity estimate (log intensity, higher = more binding, comparable within an allelic series) in [3]; 9.43 upbm affinity estimate (log intensity, higher = more binding, comparable within an allelic series) in assay [4]; 9.49 upbm affinity estimate (log intensity, higher = more binding, comparable within an allelic series) in [5].

On to AGTCCGGC, for which the binding signal in assay [6] is 9.22 upbm affinity estimate (log intensity, higher = more binding, comparable within an allelic series); in assay [7], 9.22 upbm affinity estimate (log intensity, higher = more binding, comparable within an allelic series); in [8], 8.99 upbm affinity estimate (log intensity, higher = more binding, comparable within an allelic series); in assay [9] it was 9.29 upbm affinity estimate (log intensity, higher = more binding, comparable within an allelic series); in assay [10], 9.3 upbm affinity estimate (log intensity, higher = more binding, comparable within an allelic series); in assay [11] it was 9.32 upbm affinity estimate (log intensity, higher = more binding, comparable within an allelic series). For the same sequence, the binding signal in assay [12] was 9.3 upbm affinity estimate (log intensity, higher = more binding, comparable within an allelic series); in assay [13] it was 8.89 upbm affinity estimate (log intensity, higher = more binding, comparable within an allelic series).

As to AAGGGGGA, the binding signal in assay [6] is 9.21 upbm affinity estimate (log intensity, higher = more binding, comparable within an allelic series); in assay [7], 9.23 upbm affinity estimate (log intensity, higher = more binding, comparable within an allelic series); in [8] it was 8.87 upbm affinity estimate (log intensity, higher = more binding, comparable within an allelic series); in assay [9], 9.23 upbm affinity estimate (log intensity, higher = more binding, comparable within an allelic series); in assay [10], 9.11 upbm affinity estimate (log intensity, higher = more binding, comparable within an allelic series); in assay [11], 9.2 upbm affinity estimate (log intensity, higher = more binding, comparable within an allelic series). Moreover, the binding signal is 9.25 upbm affinity estimate (log intensity, higher = more binding, comparable within an allelic series) in [12] and 8.75 upbm affinity estimate (log intensity, higher = more binding, comparable within an allelic series) in assay [13].

For CCGTCTAG, the binding signal was 7.85 upbm affinity estimate (log intensity, higher = more binding, comparable within an allelic series) in [1]; 8.02 upbm affinity estimate (log intensity, higher = more binding, comparable within an allelic series) in [2]; 9.52 upbm affinity estimate (log intensity, higher = more binding, comparable within an allelic series) in assay [3]; 9.39 upbm affinity estimate (log intensity, higher = more binding, comparable within an allelic series) in assay [4]; 6.91 upbm affinity estimate (log intensity, higher = more binding, comparable within an allelic series) in assay [14]; 9.55 upbm affinity estimate (log intensity, higher = more binding, comparable within an allelic series) in assay [5]. Also, the binding signal in assay [15] was 7.09 upbm affinity estimate (log intensity, higher = more binding, comparable within an allelic series); in assay [16] it was 7.03 upbm affinity estimate (log intensity, higher = more binding, comparable within an allelic series).

On to GAGAGCGC, for which the binding signal in [1] was 7.97 upbm affinity estimate (log intensity, higher = more binding, comparable within an allelic series); in assay [2], 8.13 upbm affinity estimate (log intensity, higher = more binding, comparable within an allelic series); in assay [17] it was 7.72 upbm affinity estimate (log intensity, higher = more binding, comparable within an allelic series); in assay [18], 7.6 upbm affinity estimate (log intensity, higher = more binding, comparable within an allelic series); in assay [19] it was 7.75 upbm affinity estimate (log intensity, higher = more binding, comparable within an allelic series); in assay [20], 7.76 upbm affinity estimate (log intensity, higher = more binding, comparable within an allelic series). Further, the binding signal in assay [21] is 7.72 upbm affinity estimate (log intensity, higher = more binding, comparable within an allelic series).

With CGACATCC, the binding signal was 7.95 upbm affinity estimate (log intensity, higher = more binding, comparable within an allelic series) in [1] and 8.23 upbm affinity estimate (log intensity, higher = more binding, comparable within an allelic series) in assay [2].

Regarding ACGGAGGC, the binding signal in assay [1] was 8.04 upbm affinity estimate (log intensity, higher = more binding, comparable within an allelic series); in [2], 8.29 upbm affinity estimate (log intensity, higher = more binding, comparable within an allelic series); in assay [3], 9.59 upbm affinity estimate (log intensity, higher = more binding, comparable within an allelic series); in assay [17] it was 7.76 upbm affinity estimate (log intensity, higher = more binding, comparable within an allelic series); in assay [4], 9.53 upbm affinity estimate (log intensity, higher = more binding, comparable within an allelic series); in [18], 7.71 upbm affinity estimate (log intensity, higher = more binding, comparable within an allelic series). Moreover, the binding signal in assay [22] was 6.67 upbm affinity estimate (log intensity, higher = more binding, comparable within an allelic series); in [23], 6.65 upbm affinity estimate (log intensity, higher = more binding, comparable within an allelic series); in [19] it was 7.84 upbm affinity estimate (log intensity, higher = more binding, comparable within an allelic series); in assay [20] it was 7.82 upbm affinity estimate (log intensity, higher = more binding, comparable within an allelic series); in assay [24] it was 6.49 upbm affinity estimate (log intensity, higher = more binding, comparable within an allelic series); in [5], 9.52 upbm affinity estimate (log intensity, higher = more binding, comparable within an allelic series). Also, the binding signal in [21] was 7.76 upbm affinity estimate (log intensity, higher = more binding, comparable within an allelic series).

With CCTGCGAG, the binding signal in assay [1] was 7.97 upbm affinity estimate (log intensity, higher = more binding, comparable within an allelic series); in assay [2], 7.97 upbm affinity estimate (log intensity, higher = more binding, comparable within an allelic series); in [3], 9.6 upbm affinity estimate (log intensity, higher = more binding, comparable within an allelic series); in assay [4] it was 9.6 upbm affinity estimate (log intensity, higher = more binding, comparable within an allelic series); in assay [5], 9.61 upbm affinity estimate (log intensity, higher = more binding, comparable within an allelic series).

Take ACCCTCGG: the binding signal was 8.1 upbm affinity estimate (log intensity, higher = more binding, comparable within an allelic series) in [1]; 8.11 upbm affinity estimate (log intensity, higher = more binding, comparable within an allelic series) in assay [2]; 6.49 upbm affinity estimate (log intensity, higher = more binding, comparable within an allelic series) in [25]; 6.58 upbm affinity estimate (log intensity, higher = more binding, comparable within an allelic series) in [26]; 6.48 upbm affinity estimate (log intensity, higher = more binding, comparable within an allelic series) in assay [27].

Turning to AAATTAGT, the binding signal in assay [1] was 13.5 upbm affinity estimate (log intensity, higher = more binding, comparable within an allelic series); in [2], 12.5 upbm affinity estimate (log intensity, higher = more binding, comparable within an allelic series); in assay [25], 11.4 upbm affinity estimate (log intensity, higher = more binding, comparable within an allelic series); in assay [9], 12 upbm affinity estimate (log intensity, higher = more binding, comparable within an allelic series); in assay [26], 10.9 upbm affinity estimate (log intensity, higher = more binding, comparable within an allelic series); in [12], 10.9 upbm affinity estimate (log intensity, higher = more binding, comparable within an allelic series). Further, the binding signal in [27] is 12.1 upbm affinity estimate (log intensity, higher = more binding, comparable within an allelic series).

Turning to ATAATTTG, the binding signal in [6] was 11.6 upbm affinity estimate (log intensity, higher = more binding, comparable within an allelic series); in assay [28], 10.9 upbm affinity estimate (log intensity, higher = more binding, comparable within an allelic series); in assay [7], 12.1 upbm affinity estimate (log intensity, higher = more binding, comparable within an allelic series); in [9], 12 upbm affinity estimate (log intensity, higher = more binding, comparable within an allelic series); in [10] it was 10.5 upbm affinity estimate (log intensity, higher = more binding, comparable within an allelic series); in assay [11] it was 10.9 upbm affinity estimate (log intensity, higher = more binding, comparable within an allelic series). The binding signal in [12] is 11 upbm affinity estimate (log intensity, higher = more binding, comparable within an allelic series); in assay [29] it was 13.2 upbm affinity estimate (log intensity, higher = more binding, comparable within an allelic series).

As for CAGCCGGC, the binding signal in assay [6] was 9.11 upbm affinity estimate (log intensity, higher = more binding, comparable within an allelic series); in assay [28], 9.15 upbm affinity estimate (log intensity, higher = more binding, comparable within an allelic series); in assay [7], 9.27 upbm affinity estimate (log intensity, higher = more binding, comparable within an allelic series); in [3], 9.43 upbm affinity estimate (log intensity, higher = more binding, comparable within an allelic series); in assay [9], 9.19 upbm affinity estimate (log intensity, higher = more binding, comparable within an allelic series); in assay [10], 9.05 upbm affinity estimate (log intensity, higher = more binding, comparable within an allelic series). For the same sequence, the binding signal is 9.21 upbm affinity estimate (log intensity, higher = more binding, comparable within an allelic series) in assay [4]; 9.05 upbm affinity estimate (log intensity, higher = more binding, comparable within an allelic series) in assay [11]; 9.41 upbm affinity estimate (log intensity, higher = more binding, comparable within an allelic series) in assay [5]; 9.13 upbm affinity estimate (log intensity, higher = more binding, comparable within an allelic series) in [12]; 8.9 upbm affinity estimate (log intensity, higher = more binding, comparable within an allelic series) in assay [29].

In the case of AGGAGCCC, the binding signal in assay [1] is 7.99 upbm affinity estimate (log intensity, higher = more binding, comparable within an allelic series); in assay [2], 8.19 upbm affinity estimate (log intensity, higher = more binding, comparable within an allelic series); in assay [14], 6.97 upbm affinity estimate (log intensity, higher = more binding, comparable within an allelic series); in assay [15] it was 7.08 upbm affinity estimate (log intensity, higher = more binding, comparable within an allelic series); in [16] it was 7.05 upbm affinity estimate (log intensity, higher = more binding, comparable within an allelic series).

Turning to CGGGCCTC, the binding signal was 8.16 upbm affinity estimate (log intensity, higher = more binding, comparable within an allelic series) in assay [1]; 8.25 upbm affinity estimate (log intensity, higher = more binding, comparable within an allelic series) in assay [2]; 6.76 upbm affinity estimate (log intensity, higher = more binding, comparable within an allelic series) in [22]; 6.84 upbm affinity estimate (log intensity, higher = more binding, comparable within an allelic series) in [23]; 6.55 upbm affinity estimate (log intensity, higher = more binding, comparable within an allelic series) in assay [24].

The values are drawn from publication PMC11006913.
